Reference: the supplement of paper PMC11732987, “Enantioselective OTUD7B fragment discovery through chemoproteomics screening and high-throughput optimisation” (Communications Chemistry, 2025)
A number with no mark means an inactive call.

Tests used:
Assay in all cases: log2 ratio of Biotin-Ahx-Ub-VS probe labelling (fragment/DMSO); higher = less target engagement (more negative = stronger competition), active = hit call of the paper (q ≤ 0.05, log2 ratio ≤ -1)
Details in all cases: compound concentration: 200 uM; treatment time: 3 h
[1] = target: USP16 (UniProt Q9Y5T5)
In short: (§1)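 Global-median-normalised Spectronaut label-free quantities were compared by unpaired t-test, and values are average log2 ratios of fragment over vehicle. Only proteins with ≥2 unique peptides were used. HEK293T lysate (495 µg per sample) was treated in triplicate with fragment at 200 µM or vehicle for 3 h and then with Biotin-Ahx-Ub-VS at 0.5 µM final for 1 h. Labelled DUBs were then NeutrAvidin-enriched, digested with LysC and trypsin, and run by diaPASEF LC-MS/MS.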

[2] = target: T1, USP19 (UniProt O94966)
T1 sequence (whole entry): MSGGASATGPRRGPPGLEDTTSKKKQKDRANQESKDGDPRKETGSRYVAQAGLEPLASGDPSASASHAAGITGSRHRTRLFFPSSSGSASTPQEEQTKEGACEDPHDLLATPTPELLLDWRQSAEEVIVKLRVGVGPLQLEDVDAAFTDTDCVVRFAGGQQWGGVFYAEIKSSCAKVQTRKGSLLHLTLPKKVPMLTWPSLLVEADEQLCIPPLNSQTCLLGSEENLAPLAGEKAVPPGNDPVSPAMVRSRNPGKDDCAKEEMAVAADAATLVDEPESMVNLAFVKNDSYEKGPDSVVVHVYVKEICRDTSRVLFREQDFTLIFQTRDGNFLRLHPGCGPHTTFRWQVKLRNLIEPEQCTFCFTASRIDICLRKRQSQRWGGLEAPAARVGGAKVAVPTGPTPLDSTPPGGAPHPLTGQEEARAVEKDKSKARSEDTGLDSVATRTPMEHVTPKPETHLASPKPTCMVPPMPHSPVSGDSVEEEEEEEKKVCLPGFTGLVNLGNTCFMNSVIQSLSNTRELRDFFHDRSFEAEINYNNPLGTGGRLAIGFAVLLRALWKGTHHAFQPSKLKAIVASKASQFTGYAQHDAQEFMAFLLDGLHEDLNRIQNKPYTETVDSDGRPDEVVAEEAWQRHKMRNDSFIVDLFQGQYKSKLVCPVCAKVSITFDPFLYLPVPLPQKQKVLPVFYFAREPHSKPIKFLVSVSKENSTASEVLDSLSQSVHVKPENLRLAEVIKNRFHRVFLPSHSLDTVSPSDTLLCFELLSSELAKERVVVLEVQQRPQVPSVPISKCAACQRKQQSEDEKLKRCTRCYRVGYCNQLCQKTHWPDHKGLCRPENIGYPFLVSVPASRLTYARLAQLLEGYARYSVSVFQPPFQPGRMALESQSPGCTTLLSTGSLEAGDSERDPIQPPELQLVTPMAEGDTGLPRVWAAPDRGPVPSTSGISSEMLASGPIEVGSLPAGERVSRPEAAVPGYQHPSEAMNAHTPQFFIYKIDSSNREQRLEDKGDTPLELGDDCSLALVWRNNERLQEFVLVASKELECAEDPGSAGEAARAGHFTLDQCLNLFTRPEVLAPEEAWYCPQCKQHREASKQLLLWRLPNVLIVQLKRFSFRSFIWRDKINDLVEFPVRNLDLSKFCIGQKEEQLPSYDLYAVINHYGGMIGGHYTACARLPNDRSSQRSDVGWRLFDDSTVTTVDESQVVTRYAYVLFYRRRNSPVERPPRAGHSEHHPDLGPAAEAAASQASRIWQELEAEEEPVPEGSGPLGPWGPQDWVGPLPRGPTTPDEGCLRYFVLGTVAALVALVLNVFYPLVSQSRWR
In short: as §1

[3] = target: USP24 (UniProt Q9UPU5)
In short: as §1

[4] = target: T2, USP25 (UniProt Q9UHP3)
T2 sequence (whole entry): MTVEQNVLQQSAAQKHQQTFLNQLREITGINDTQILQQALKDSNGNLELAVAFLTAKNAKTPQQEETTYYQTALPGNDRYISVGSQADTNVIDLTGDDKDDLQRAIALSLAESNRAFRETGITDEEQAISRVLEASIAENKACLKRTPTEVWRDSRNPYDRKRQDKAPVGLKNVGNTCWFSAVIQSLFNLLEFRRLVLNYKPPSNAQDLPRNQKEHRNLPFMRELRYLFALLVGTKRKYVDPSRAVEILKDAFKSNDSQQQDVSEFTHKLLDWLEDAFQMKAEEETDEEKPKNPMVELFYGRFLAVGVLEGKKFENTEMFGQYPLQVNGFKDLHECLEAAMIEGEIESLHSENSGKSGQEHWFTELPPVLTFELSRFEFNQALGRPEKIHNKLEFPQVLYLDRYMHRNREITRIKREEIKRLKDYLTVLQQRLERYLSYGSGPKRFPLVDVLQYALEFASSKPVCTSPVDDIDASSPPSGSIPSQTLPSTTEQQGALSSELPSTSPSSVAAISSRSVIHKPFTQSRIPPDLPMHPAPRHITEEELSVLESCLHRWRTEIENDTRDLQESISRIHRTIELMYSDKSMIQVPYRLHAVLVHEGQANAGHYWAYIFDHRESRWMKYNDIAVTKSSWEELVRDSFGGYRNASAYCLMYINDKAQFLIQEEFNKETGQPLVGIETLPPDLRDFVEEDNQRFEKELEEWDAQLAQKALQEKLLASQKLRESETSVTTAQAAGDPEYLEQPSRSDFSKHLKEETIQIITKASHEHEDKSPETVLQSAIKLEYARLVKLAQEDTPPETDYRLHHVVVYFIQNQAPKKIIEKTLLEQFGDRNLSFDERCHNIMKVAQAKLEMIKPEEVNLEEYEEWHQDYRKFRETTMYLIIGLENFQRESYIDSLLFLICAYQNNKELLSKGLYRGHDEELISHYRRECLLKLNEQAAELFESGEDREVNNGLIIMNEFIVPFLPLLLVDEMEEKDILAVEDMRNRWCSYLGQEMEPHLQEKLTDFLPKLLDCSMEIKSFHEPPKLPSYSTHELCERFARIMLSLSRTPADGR
In short: as §1

[5] = target: T3, USP28 (UniProt Q96RU2)
T3 sequence (whole entry): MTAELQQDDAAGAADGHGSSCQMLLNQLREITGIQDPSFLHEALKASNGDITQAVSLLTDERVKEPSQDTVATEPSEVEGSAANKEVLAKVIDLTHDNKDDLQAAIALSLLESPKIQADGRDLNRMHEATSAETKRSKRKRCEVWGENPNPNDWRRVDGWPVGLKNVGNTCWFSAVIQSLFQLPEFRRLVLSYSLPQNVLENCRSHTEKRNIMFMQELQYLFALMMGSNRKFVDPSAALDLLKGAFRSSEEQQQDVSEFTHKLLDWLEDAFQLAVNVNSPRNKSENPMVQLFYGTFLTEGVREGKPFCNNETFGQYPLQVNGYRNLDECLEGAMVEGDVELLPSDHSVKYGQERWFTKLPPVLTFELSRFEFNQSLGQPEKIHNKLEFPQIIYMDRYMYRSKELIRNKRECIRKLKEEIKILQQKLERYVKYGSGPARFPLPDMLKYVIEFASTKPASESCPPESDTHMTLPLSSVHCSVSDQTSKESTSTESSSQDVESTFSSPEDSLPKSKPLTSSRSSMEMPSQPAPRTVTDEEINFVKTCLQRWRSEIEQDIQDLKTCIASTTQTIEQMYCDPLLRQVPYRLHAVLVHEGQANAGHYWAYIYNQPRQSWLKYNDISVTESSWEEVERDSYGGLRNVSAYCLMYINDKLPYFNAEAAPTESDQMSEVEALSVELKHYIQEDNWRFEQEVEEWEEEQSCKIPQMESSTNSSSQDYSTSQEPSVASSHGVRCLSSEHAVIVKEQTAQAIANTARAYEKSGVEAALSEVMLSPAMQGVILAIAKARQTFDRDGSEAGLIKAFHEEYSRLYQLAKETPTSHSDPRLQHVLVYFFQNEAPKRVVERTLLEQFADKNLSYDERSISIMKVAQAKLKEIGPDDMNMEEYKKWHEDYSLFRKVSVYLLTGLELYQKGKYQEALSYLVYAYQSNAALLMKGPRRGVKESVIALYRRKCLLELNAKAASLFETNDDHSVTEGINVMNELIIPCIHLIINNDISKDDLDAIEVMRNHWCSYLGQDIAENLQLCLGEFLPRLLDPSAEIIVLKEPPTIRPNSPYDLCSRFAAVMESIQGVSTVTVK
In short: as §1

Chain of USP16 (Q9Y5T5 whole entry, looked up, the tested form may be a part): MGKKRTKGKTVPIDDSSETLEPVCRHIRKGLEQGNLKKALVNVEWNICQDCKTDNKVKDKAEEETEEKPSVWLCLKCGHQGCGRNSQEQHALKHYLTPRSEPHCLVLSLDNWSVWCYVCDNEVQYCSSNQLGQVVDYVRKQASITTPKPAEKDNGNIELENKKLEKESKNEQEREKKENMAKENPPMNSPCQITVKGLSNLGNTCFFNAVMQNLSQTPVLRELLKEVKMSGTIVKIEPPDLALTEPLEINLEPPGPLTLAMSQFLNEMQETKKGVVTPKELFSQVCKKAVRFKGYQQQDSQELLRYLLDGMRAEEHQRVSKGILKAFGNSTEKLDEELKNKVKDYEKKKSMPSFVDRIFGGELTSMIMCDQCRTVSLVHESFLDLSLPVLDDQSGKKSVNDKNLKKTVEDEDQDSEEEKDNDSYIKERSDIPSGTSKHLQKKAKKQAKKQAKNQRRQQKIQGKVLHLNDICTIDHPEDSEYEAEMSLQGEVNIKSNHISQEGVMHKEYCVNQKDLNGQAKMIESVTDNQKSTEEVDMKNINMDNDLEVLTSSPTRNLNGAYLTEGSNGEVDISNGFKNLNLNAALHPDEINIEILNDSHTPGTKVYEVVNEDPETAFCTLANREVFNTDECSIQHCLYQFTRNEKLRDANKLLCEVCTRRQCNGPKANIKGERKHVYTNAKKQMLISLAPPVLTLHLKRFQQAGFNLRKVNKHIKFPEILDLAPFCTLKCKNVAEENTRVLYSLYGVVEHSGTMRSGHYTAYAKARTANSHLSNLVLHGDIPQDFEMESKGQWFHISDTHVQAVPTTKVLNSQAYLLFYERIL
Chain of USP24 (Q9UPU5 whole entry): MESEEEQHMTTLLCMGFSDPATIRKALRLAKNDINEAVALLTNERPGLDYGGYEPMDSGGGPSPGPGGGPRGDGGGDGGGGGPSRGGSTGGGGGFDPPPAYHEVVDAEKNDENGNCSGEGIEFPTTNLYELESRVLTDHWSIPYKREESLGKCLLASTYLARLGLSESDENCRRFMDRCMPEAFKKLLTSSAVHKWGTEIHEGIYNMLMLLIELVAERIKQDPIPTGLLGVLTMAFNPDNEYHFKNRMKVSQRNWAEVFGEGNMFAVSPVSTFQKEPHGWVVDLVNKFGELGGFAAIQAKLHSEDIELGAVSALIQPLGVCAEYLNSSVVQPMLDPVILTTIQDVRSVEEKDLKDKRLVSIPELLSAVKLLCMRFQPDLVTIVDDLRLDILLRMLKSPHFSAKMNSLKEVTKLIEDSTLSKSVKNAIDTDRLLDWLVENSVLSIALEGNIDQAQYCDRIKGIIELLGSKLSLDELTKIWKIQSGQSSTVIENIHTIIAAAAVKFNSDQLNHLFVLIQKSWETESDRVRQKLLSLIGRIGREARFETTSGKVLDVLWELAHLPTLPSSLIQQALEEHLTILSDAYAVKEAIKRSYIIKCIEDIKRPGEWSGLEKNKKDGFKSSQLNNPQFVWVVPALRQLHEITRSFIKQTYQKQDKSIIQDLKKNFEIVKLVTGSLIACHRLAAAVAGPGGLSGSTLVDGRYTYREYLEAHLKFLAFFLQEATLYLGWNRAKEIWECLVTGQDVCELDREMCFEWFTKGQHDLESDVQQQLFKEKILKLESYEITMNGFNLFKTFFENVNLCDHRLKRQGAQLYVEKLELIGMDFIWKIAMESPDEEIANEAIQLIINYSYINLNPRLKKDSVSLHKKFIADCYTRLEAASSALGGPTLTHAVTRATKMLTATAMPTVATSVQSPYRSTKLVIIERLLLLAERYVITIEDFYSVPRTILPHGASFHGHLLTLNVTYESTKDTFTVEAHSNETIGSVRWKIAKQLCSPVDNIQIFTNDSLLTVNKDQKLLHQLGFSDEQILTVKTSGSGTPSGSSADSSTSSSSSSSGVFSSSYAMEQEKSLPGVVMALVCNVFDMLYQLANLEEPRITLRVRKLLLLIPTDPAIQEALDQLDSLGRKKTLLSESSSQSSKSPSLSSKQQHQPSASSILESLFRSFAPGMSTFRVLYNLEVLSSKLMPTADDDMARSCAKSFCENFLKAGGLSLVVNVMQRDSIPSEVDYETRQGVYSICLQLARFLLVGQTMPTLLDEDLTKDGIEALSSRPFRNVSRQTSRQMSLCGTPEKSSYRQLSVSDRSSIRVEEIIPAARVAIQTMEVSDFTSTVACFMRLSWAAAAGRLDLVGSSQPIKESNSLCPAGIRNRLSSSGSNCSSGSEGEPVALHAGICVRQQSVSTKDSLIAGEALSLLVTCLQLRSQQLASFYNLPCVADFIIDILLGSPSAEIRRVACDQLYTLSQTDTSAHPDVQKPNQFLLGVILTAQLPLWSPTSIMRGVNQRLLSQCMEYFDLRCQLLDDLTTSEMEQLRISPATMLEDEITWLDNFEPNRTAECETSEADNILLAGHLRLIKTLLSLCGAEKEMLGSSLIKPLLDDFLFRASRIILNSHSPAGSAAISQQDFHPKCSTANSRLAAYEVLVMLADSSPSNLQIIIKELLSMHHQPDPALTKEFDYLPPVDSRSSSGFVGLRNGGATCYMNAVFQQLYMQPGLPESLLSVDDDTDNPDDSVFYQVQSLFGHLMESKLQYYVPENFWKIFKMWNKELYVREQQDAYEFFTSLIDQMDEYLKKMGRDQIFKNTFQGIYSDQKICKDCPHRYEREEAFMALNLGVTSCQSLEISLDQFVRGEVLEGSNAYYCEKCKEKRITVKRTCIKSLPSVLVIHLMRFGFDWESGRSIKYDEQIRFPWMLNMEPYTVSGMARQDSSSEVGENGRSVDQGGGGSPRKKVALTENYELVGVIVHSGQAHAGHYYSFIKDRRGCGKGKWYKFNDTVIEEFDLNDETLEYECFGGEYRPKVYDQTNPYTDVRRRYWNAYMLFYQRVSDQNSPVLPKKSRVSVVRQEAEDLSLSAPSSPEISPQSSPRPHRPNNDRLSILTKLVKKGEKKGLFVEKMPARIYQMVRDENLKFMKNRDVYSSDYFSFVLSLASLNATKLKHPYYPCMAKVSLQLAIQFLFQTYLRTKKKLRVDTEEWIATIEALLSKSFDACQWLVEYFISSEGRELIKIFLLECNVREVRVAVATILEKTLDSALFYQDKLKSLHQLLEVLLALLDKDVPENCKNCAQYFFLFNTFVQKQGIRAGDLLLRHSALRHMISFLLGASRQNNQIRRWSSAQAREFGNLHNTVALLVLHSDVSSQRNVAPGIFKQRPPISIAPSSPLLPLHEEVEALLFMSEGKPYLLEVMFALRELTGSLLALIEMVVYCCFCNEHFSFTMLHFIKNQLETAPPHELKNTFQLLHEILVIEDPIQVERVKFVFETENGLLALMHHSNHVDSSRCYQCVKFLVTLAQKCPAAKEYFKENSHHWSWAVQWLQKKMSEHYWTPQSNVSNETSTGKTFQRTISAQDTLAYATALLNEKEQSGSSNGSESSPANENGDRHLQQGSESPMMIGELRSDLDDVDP

Structure (SMILES): Cc1ccc(N(CCC#N)C(=O)CCl)cc1C
- log2 ratio of Biotin-Ahx-Ub-VS probe labelling [1]: -0.0509
- log2 ratio of Biotin-Ahx-Ub-VS probe labelling [2]: -0.203
- log2 ratio of Biotin-Ahx-Ub-VS probe labelling [3]: -1.05 (active)
- log2 ratio of Biotin-Ahx-Ub-VS probe labelling [4]: -0.271
- log2 ratio of Biotin-Ahx-Ub-VS probe labelling [5]: -0.679
